Experimental findings from publication PMC8384837, “Expanding the binding specificity for RNA recognition by a PUF domain” are described below.

Sequence of PUM1 PUF domain R5-GRA (Q14671 828-1176 C1007G/Q1011A): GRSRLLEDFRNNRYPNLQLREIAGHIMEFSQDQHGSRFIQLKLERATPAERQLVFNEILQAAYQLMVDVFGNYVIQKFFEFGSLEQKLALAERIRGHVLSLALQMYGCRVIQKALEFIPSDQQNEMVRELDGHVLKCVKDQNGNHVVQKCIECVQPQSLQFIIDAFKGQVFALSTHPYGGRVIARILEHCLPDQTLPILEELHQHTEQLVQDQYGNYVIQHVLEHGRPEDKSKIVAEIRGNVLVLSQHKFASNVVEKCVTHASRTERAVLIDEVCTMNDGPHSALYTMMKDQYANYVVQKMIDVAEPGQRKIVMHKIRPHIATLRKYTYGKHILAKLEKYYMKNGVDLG

One assay has as its target PUM1 PUF domain R5-GRA (Homo sapiens, UniProt Q14671 828-1176, C1007G;Q1011A). Nature of the assay: yeast three-hybrid, YBZ-1, SC-Leu-His + 0.5 mM 3-AT, 4 days. Conditions: tags: N-Gal4 AD-HA kept; label: inside an RPR1-promoter hybrid RNA with tandem MS2 sites; ssRNA. The procedure, abridged: (§1)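 Pumilio-1 PUF domain libraries, randomized (NNK) at the three base-contacting residues of each repeat, were co-expressed with matching RNA elements from a centromeric plasmid in strain YBZ-1 (LexA–MS2 coat fusion, HIS3 reporter). Transformants were plated on SC-Leu (input) and SC-Leu-His + 0.5 mM 3-AT (selection) for four days, and repeat regions were PCR-amplified and Illumina-sequenced. The interaction score is the log2 change in variant frequency from input to selection, with pseudocount 1 where absent.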
In the case of “GGCUAGAACUAGUGGAUCCCCCGGCGCCCGGCGGCUCGAGCCCGGGUAAGUGUUAAUAGUCUGCAUGCCGCCGGGCGCCAUGCCUGCAGGUCGACUCUAGAAAACAUG”, the binding signal was 2.93 log2 enrichment (interaction score).

For “GGCUAGAACUAGUGGAUCCCCCGGCGCCCGGCGGCUCGAGCCCGGGUAAGUGUGAAUAGUCUGCAUGCCGCCGGGCGCCAUGCCUGCAGGUCGACUCUAGAAAACAUG”, the binding signal was 1.36 log2 enrichment (interaction score).

Regarding “GGCUAGAACUAGUGGAUCCCCCGGCGCCCGGCGGCUCGAGCCCGGGUAAGUGUAAAUAGUCUGCAUGCCGCCGGGCGCCAUGCCUGCAGGUCGACUCUAGAAAACAUG”, the binding signal is 2.95 log2 enrichment (interaction score).

The next assay deals with PUM1 PUF domain R5-DWA (Homo sapiens, UniProt Q14671 828-1176, C1007D;R1008W;Q1011A). The assay is described as above. Conditions: tags: N-Gal4 AD-HA kept; label: inside an RPR1-promoter hybrid RNA with tandem MS2 sites; ssRNA. The procedure, abridged: as §1
“GGCUAGAACUAGUGGAUCCCCCGGCGCCCGGCGGCUCGAGCCCGGGUAAGUGUUAAUAGUCUGCAUGCCGCCGGGCGCCAUGCCUGCAGGUCGACUCUAGAAAACAUG”: the binding signal is 5.07 log2 enrichment (interaction score).

Turning to “GGCUAGAACUAGUGGAUCCCCCGGCGCCCGGCGGCUCGAGCCCGGGUAAGUGUGAAUAGUCUGCAUGCCGCCGGGCGCCAUGCCUGCAGGUCGACUCUAGAAAACAUG”, the binding signal is 4.75 log2 enrichment (interaction score).

“GGCUAGAACUAGUGGAUCCCCCGGCGCCCGGCGGCUCGAGCCCGGGUAAGUGUCAAUAGUCUGCAUGCCGCCGGGCGCCAUGCCUGCAGGUCGACUCUAGAAAACAUG”: the binding signal was 2.25 log2 enrichment (interaction score).

Consider “GGCUAGAACUAGUGGAUCCCCCGGCGCCCGGCGGCUCGAGCCCGGGUAAGUGUAAAUAGUCUGCAUGCCGCCGGGCGCCAUGCCUGCAGGUCGACUCUAGAAAACAUG”, for which the binding signal is 1.76 log2 enrichment (interaction score).
